This is one part of the list. How many sequences the whole screen found active is unknown.
B1: HC2509 (peptide)
chain: CASTYCSAHLAGNASASA
B2: HC2355 (peptide)
chain: CAEVHCHRPSAGNASASA
B3: HC645 (peptide)
chain: CAVAVEPVVFAGNASASA
B4: FS-2825 (peptide)
chain: CARTKRDVYQAGNASASA
B5: FS-2960 (peptide)
chain: CARKGRYKAFAGNASASA
B6: FS-2095 (peptide)
chain: CARTKRYVVFAGNASASA
B7: HC1294 (peptide)
chain: CAEISVPAEIAGNASASA
B8: HC2507 (peptide)
chain: CASTFCSAHLAGNASASA
B9: HC2282 (peptide)
chain: CAQLEVVTSTAGNASASA
B10: HC511 (peptide)
chain: CAYLYGVGSSAGNASASA
B11: FS-1112 (peptide)
chain: CAARQRTRRHAGNASASA
B12: FS-506 (peptide)
chain: CASRRRFYRPAGNASASA
B13: FS-1167 (peptide)
chain: CASRRRMKRVAGNASASA
B14: FS-873 (peptide)
chain: CASRRRTRRPAGNASASA
B15: HC1618 (peptide)
chain: CAPPLRAWRHAGNASASA
B16: FS-1416 (peptide)
chain: CASRRRARRHAGNASASA
B17: FS-1087 (peptide)
chain: CASRIRIERVAGNASASA
B18: HC623 (peptide)
chain: CAARKMIGGHAGNASASA
B19: FS-975 (peptide)
chain: CAAPPRARRHAGNASASA
B20: HC2345 (peptide)
chain: CAEVLCHRPSAGNASASA
B21: HC1771 (peptide)
chain: CAMEECSQHDAGNASASA
B22: HC1035 (peptide)
chain: CAAVQTNWQKAGNASASA
B23: HC476 (peptide)
chain: CAMYVGGVEHAGNASASA
B24: HC46 (peptide)
chain: CATTPFSGSWAGNASASA
B25: FS-1096 (peptide)
chain: CATPPRSKRVAGNASASA
B26: HC2069 (peptide)
chain: CAVVCCSMYYAGNASASA
B27: HC627 (peptide)
chain: CAYVQMVIIKAGNASASA
B28: FS-1182 (peptide)
chain: CAAGRRALRSAGNASASA
B29: FS-341 (peptide)
chain: CAKNGRPLRSAGNASASA
B30: FS-848 (peptide)
chain: CAQLVRALRSAGNASASA
B31: FS-1595 (peptide)
chain: CAKQFRALRSAGNASASA
B32: HC703 (peptide)
chain: CAAGTRTIASAGNASASA
B33: HC386 (peptide)
chain: CAGCPERLASAGNASASA
B34: FS-505 (peptide)
chain: CASRLRFDRFAGNASASA
B35: FS-518 (peptide)
chain: CAVYVRVSRFAGNASASA
B36: FS-1465 (peptide)
chain: CALRIRNVRFAGNASASA
B37: FS-1433 (peptide)
chain: CAVRARFVRFAGNASASA
B38: FS-517 (peptide)
chain: CAVYARVSRFAGNASASA
B39: FS-3186 (peptide)
chain: CAREARAVIFAGNASASA
B40: HC2013 (peptide)
chain: CAVRCCSMSYAGNASASA
B41: HC2263 (peptide)
chain: CAALEVVTSTAGNASASA
B42: HC1350 (peptide)
chain: CADSDAESYSAGNASASA
B43: HC2475 (peptide)
chain: CAHTPCSAHLAGNASASA

Molecular target: furin, P09958
Sequence (P09958 whole entry): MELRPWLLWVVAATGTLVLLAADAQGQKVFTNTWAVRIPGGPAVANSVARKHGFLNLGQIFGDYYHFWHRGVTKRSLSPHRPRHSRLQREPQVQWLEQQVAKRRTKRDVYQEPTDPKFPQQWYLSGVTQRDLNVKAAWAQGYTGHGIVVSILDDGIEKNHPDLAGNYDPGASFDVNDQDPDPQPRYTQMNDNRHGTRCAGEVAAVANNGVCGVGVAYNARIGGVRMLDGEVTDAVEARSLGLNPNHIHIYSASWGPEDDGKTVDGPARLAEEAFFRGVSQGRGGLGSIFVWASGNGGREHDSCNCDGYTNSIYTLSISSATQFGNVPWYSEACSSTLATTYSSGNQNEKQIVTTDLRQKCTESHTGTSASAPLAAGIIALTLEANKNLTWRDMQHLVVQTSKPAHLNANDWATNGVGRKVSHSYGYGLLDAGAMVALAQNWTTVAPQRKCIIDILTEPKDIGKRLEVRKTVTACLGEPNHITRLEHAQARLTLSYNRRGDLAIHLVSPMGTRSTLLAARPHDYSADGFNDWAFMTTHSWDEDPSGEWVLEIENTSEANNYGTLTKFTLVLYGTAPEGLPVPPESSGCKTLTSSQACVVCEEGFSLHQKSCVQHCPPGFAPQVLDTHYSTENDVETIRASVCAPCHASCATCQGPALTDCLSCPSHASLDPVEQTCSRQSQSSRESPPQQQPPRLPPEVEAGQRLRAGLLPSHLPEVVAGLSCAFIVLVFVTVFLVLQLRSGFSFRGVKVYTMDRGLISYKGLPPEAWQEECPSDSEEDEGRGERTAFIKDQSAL
Experiment: furin cleavage Z-score vs untreated control; higher = more cleavage, active = 3.5 or more, inactive = 1 or less, 8 variable residues between constant flanks
Outline: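 Cleavage by purified furin was measured on 8-mer peptides fused to a cDNA oligonucleotide and held on magnetic beads by their N-terminus. Reactions (0.01 ml, 1:10 enzyme:substrate) ran 7.5, 15 or 30 min in 50 mM HEPES pH 7.5 with CaCl2 and NaCl. Released DNA was adapter-tagged by PCR and sequenced, with read counts giving abundance. Log counts versus furin-free reactions were lowess-adjusted and scaled by median absolute deviation to give the cleavage Z-score.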

Row | Sequence | furin cleavage Z-score (7.5 min) | furin cleavage Z-score (15 min) | furin cleavage Z-score (30 min)
1 | B1 | -0.262 (inactive) | -0.642 (inactive) | 2.3
2 | B2 | 1.25 | 0.809 (inactive) | 1.14
3 | B3 | 1.23 | -0.0223 (inactive) | -0.472 (inactive)
4 | B4 | 9.66 (active) | 11.4 (active) | 9.76 (active)
5 | B5 | -0.402 (inactive) | -0.376 (inactive) | -0.0128 (inactive)
6 | B6 | 4.82 (active) | 4.06 (active) | 6.56 (active)
7 | B7 | -0.695 (inactive) | -1.61 (inactive) | -1.39 (inactive)
8 | B8 | -0.833 (inactive) | -0.376 (inactive) | -0.904 (inactive)
9 | B9 | 0.398 (inactive) | 1.61 | 0.854 (inactive)
10 | B10 | 0.568 (inactive) | -0.0293 (inactive) | 0.0874 (inactive)
11 | B11 | 11.1 (active) | 12.6 (active) | 10 (active)
12 | B12 | -1.15 (inactive) | 0.235 (inactive) | -2.19 (inactive)
13 | B13 | 11 (active) | 12 (active) | 9.11 (active)
14 | B14 | 0.729 (inactive) | 0.54 (inactive) | 0.884 (inactive)
15 | B15 | -0.103 (inactive) | 0.906 (inactive) | -0.71 (inactive)
16 | B16 | 7.59 (active) | 6.18 (active) | 7.01 (active)
17 | B17 | 0.306 (inactive) | 3.11 | 2.24
18 | B18 | 0.0211 (inactive) | 1.66 | 1.13
19 | B19 | 8.59 (active) | 9.67 (active) | 6.85 (active)
20 | B20 | 1.1 | -0.279 (inactive) | 0.507 (inactive)
21 | B21 | -0.304 (inactive) | 0.175 (inactive) | 0.222 (inactive)
22 | B22 | 0.252 (inactive) | 0.157 (inactive) | -0.0579 (inactive)

Row | Sequence | furin cleavage Z-score (7.5 min) | furin cleavage Z-score (15 min) | furin cleavage Z-score (30 min)
23 | B23 | -0.473 (inactive) | -0.882 (inactive) | -0.205 (inactive)
24 | B24 | -0.133 (inactive) | -0.615 (inactive) | -0.727 (inactive)
25 | B25 | 4.55 (active) | 6.1 (active) | 4.13 (active)
26 | B26 | -0.54 (inactive) | -0.258 (inactive) | -1.53 (inactive)
27 | B27 | -1.63 (inactive) | -1.94 (inactive) | -0.568 (inactive)
28 | B28 | 4.32 (active) | 4.3 (active) | 3.06
29 | B29 | 0.926 (inactive) | 2.59 | 0.891 (inactive)
30 | B30 | 7.22 (active) | 7.99 (active) | 7.1 (active)
31 | B31 | 4.54 (active) | 5.86 (active) | 4.56 (active)
32 | B32 | 0.83 (inactive) | 0.675 (inactive) | 0.11 (inactive)
33 | B33 | 1.74 | 0.605 (inactive) | -0.259 (inactive)
34 | B34 | -0.495 (inactive) | 0.902 (inactive) | -0.181 (inactive)
35 | B35 | 3.44 | 4.83 (active) | 6.25 (active)
36 | B36 | 2.76 | 6.35 (active) | 7.62 (active)
37 | B37 | 9.46 (active) | 9.43 (active) | 8.99 (active)
38 | B38 | 0.958 (inactive) | 0.514 (inactive) | 2.26
39 | B39 | -0.327 (inactive) | -0.0656 (inactive) | 2.23
40 | B40 | 0.204 (inactive) | -0.014 (inactive) | 0.753 (inactive)
41 | B41 | 0.411 (inactive) | -0.918 (inactive) | -0.927 (inactive)
42 | B42 | -0.915 (inactive) | -2 (inactive) | -1.07 (inactive)
43 | B43 | -0.788 (inactive) | -1.31 (inactive) | -0.643 (inactive)

Source: the supplement of paper PMC3545927
